Activity calls are given as the source filed them. How the source made its calls: active means hit-call score of the fitted dose curve at least 0.9, where 1 is the maximum; inactive means score below 0.9.

Chain of Signal transducer and activator of transcription 3 (Homo sapiens) (P40763 whole entry, looked up): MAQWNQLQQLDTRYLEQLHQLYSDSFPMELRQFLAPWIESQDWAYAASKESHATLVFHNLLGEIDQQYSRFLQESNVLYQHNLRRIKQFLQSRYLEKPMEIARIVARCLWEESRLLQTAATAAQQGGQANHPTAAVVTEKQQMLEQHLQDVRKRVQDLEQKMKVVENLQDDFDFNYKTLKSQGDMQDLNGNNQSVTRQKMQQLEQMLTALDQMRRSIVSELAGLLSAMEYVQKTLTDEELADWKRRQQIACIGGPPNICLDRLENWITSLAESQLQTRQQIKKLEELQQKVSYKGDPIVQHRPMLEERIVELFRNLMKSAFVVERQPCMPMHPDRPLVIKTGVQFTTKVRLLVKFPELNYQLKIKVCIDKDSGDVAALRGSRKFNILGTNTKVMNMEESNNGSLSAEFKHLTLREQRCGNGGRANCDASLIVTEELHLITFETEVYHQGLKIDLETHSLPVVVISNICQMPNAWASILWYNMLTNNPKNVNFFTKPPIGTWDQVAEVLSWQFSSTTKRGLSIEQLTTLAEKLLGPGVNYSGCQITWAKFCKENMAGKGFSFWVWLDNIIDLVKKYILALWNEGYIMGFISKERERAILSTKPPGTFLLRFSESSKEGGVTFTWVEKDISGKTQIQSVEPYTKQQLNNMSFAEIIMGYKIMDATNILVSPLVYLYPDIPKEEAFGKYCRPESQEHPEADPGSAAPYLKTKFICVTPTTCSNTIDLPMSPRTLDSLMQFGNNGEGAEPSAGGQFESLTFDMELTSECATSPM

Read-out in this assay: Signal transducer and activator of transcription 3 (Homo sapiens) (UniProt P40763)
As to the kind of experiment: LTEA_HepaRG_STAT3: Life Technologies and Expression Analysis (LTEA) Assay for Signal transducer and activator of transcription (STAT3) using HepaRG (AID 2283529). The note with it: mRNA level, 48 h; actives raise or lower the signal. As to the method:
LTEA_HepaRG is a cell based, multiplexed-readout assay that uses HepaRG, a human liver cell line, with measurements taken at 48 hours after chemical dosing on a 96-well plate.LTEA_HepaRG_STAT3 is one of 102 assay component(s) measured in the LTEA HepaRG cell culture assay. It is a marker of Cell proliferation, survival, death.Data from the assay component LTEA_HepaRG_STAT3 was analyzed into 1 endpoint. This assay endpoint, LTEA_HepaRG_STAT3, was analyzed with bidirectional fitting relative to DMSO as the negative control and baseline of activity. Using a type of inducible reporter, measures of mRNA induction for gain or loss-of-signal activity can be used to understand regulation of transcription factor activity. To generalize the intended target to other relatable targets, this assay endpoint is annotated to the dna binding intended target family, where the subfamily is stat protein.
A total of 1060 chemcials from the ToxCast library were tested in eight-point concentration-response experiments. Cell culture and cytotoxicity assays were conducted at Thermo Fisher Scientific's Custom Services facility (Madison, WI). A single lot of human HepaRG cells (Thermo Fisher Scientific, Frederick, MD) was used for the cell culture experiments. 96-well format collagen type I coated plates of human HepaRG cells were prepared using established methods. Briefly, cryopreserved HepaRG cells were thawed, plated at a density of approximately 100,000 cells/well in HepaRG Thaw, Plate, and General Purpose media (HPRG770, Thermo Fisher Scientific), and incubated for 48 hours. 0.5% DMSO was selected as vehicle control to balance the requisite need of DMSO in HepaRG cultures to maintain differentiation (for example, baseline metabolism, proportions of hepatocytes vs. cholangiocytes), while enabling further hepatic receptor pathway activation (for example, PXR and CAR) in response to chemical exposure. 48 hours after plating, the culture medium was replaced with HepaRG Serum-Free Incudtion Media. Cells were exposed to each test chemical in duplicate and maintained in CO2 incubators for another 48 hours. Chemical plates were thawed to room temperature and 200x concentrations of treatment groups were prepared. 8-point conentration-reponse curves were made with the highest exposure at 100 uM, followed by half-log dilutions, all in 0.5% DMSO. Each test plate contained variouse controls, induction positive controls (1mM phenobarbital), cytotoxicity positive controls ([…] aflatoxin B1), vehicle controls (0.5% DMSO), and total lysis controls (0.5% DMSO). Cell morphology images were taken using an Essen IncuCyte FLR automated microscope, with six 96-well plates imaged in about 24 minutes. Images were captured and exported and JPEG files. Spent culture media was transfered to black-well plates for the LDH assay, and remaining media was sorted at -80 C for later use. Cells were treated with RLT buffer and frozen until shipped for gene expression analysis. Total RNA was isolated from the cell suspension in 75 uL of Buffer RLT (Qiagen, Germantown, MD 20874) by Quintiles/Expression Analysis (Durham, NC) using a custom isolation procedure. Total RNA from each plate well was transferred to a preamplification plate. Fluidigm's 96.96 Dynamic ArrayTM (Fluidigm, Amsterdam, the Netherlands) technology was used for gene expression analyses by quantitative reverse transcription polymerase chain reaction (qRT-PCR, performed by Quintiles/Expression Analysis, Durham, NC)89. Standard TaqManTM Assays (Applied Biosystems/ThermoFisher Scientific, Foster City, CA) were used to assess the expression of 93 genes selected based on their selectivity and sensitivity to important hepatic receptors known to be modulated by environmental chemicals; importance in human hepatocyte functionality; and hepatotoxicity. […]
In the case of `CCCN(CCC)N=O`, the compound was classed as inactive.
Still for that read-out and setting: in the case of `CCC(C)(c1ccc(O)cc1)c1ccc(O)cc1` it was “inactive”; in that of `c1ccc(-c2ccccc2)cc1`, “inactive”; in that of `Cc1ccccc1CO[C@@H]1C[C@@]2(C(C)C)CC[C@]1(C)O2`, “inactive”.
For `Cc1ccc(O)c(C)c1`, the result was inactive.
For the compound `O=S(=O)(O)C(F)(F)C(F)(F)C(F)(F)C(F)(F)C(F)(F)C(F)(F)F`, the compound was called inactive.
On to `O=C(O)C(F)(F)C(F)(F)C(F)(F)C(F)(F)C(F)(F)F`, for which the call was inactive.
For the compound `Nn1cnnc1`, the result was inactive.
For `Cc1cc2c3c(c1)C(c1ccccc1)=N[C@@H](NC(=O)c1ccncc1)C(=O)N3CC2`, the call was inactive.
One may read the AC50 as the concentration at which the activity in the assay is half-maximal. For the compound `CC#Cc1cc(C)nc(Nc2ccccc2)n1`, the AC50 is 6.11 µM (active).
As to `Cc1cc(-c2ccc(N)c(C)c2)ccc1N`, the call was inactive.
Consider `ClC1=C(Cl)[C@]2(Cl)[C@@H]3[C@@H](Cl)[C@H]4O[C@H]4[C@@H]3C1(Cl)C2(Cl)Cl`, for which the compound was called inactive.
Still for that read-out and setting: in the case of `CC(C)(c1ccccc1)c1ccc(O)cc1` it was “inactive”.
Regarding `C[C@]12CCC(=O)C=C1CC[C@@H]1[C@@H]2CC[C@]2(C)C(=O)CC[C@@H]12`, the result was inactive.
With `CCOCCOC(C)=O`, the result was inactive.
Take `O=C(NC(=O)c1cc(F)c(F)cc1Cl)Nc1cc(F)ccc1N1CCC(C(=O)O)CC1`: the compound was classed as inactive.
Same read-out and setting: in the case of `O=C(N[C@H]1CN2CCC1CC2)c1cc2ccoc2cn1` it was “inactive”; in that of `COc1ccc(O)c(C(C)(C)C)c1`, “inactive”.
For `CCOC(=O)C(O)(c1ccc(Cl)cc1)c1ccc(Cl)cc1`, the compound was called inactive.
Consider `CC(C)C(=O)OCC(C)(C)C(OC(=O)C(C)C)C(C)C` (stereo not given), for which the compound was classed as inactive.
With `CC(C)(O)C(=O)Nc1ccc([N+](=O)[O-])c(C(F)(F)F)c1`, the call was inactive.
Turning to `CCCCCCCCCC[N+](C)(C)CCCCCCCCCC`, the outcome was inactive.
Still for that read-out and setting: for `Cc1ccccc1[N+](=O)[O-]` the value was “inactive”; for `O=C(O)C(F)(F)C(F)(F)C(F)(F)C(F)(F)C(F)(F)C(F)(F)C(F)(F)C(F)(F)F`, “inactive”.
Take `Oc1c(Cl)c(Cl)c(Cl)c(Cl)c1Cl`: the AC50 is 1.19 µM (active).
`CC(c1ccc(O)cc1)(c1ccc(O)cc1)c1ccc(O)cc1`: the AC50 was 90.9 µM (active).
Take `Oc1ccc(Cl)cc1Cl`: the compound was called inactive.
For `O=NN(c1ccccc1)c1ccccc1`, the outcome was inactive.
Turning to `NS(=O)(=O)C(F)(F)C(F)(F)C(F)(F)C(F)(F)C(F)(F)C(F)(F)C(F)(F)C(F)(F)F`, the half-maximal activity concentration (AC50) is 15.2 µM (active).
For the compound `CCCCCCCCCc1ccc(O)cc1`, the compound was classed as inactive.
`ClC1=C(Cl)[C@]2(Cl)[C@@H]3[C@H]4C[C@H]([C@@H]5O[C@H]45)[C@@H]3[C@@]1(Cl)C2(Cl)Cl`: the outcome was inactive.
In the case of `ClC1=C(Cl)[C@]2(Cl)[C@@H]3[C@@H]4C[C@@H]([C@H]5O[C@@H]45)[C@@H]3[C@@]1(Cl)C2(Cl)Cl`, the half-maximal activity concentration (AC50) was 0.0319 µM (active).
In the case of `Cc1cccc(C)c1N`, the outcome was inactive.
Regarding `C=CC(=O)NCNC(=O)C=C`, the compound was called inactive.
With `Cc1cccc([N+](=O)[O-])c1`, the compound was classed as inactive.
With `Oc1ccc(C(c2ccc(O)cc2)(C(F)(F)F)C(F)(F)F)cc1`, the result was inactive.
In the case of `C1CC2OC2CC1C1CO1` (stereo not given), the compound was classed as inactive.
Consider `CCC(C)(CC)c1cc(NC(=O)c2c(OC)cccc2OC)on1`, for which the outcome was inactive.
As to `CCC(C)c1cc([N+](=O)[O-])cc([N+](=O)[O-])c1O` (stereo not given), the AC50 is 0.631 µM (active).
As for `Nc1ccc(-c2ccc(N)cc2)cc1`, the result was inactive.

(Values after PubChem BioAssay (EPA / NIEHS).)
